Assay outcomes (PubChem BioAssay)
OPRM1-OPRD1 inv = inverse agonists of MOR-DOR heterodimerization, primary screen, cell-based, luminescence; hit rate 0.21% among 340,000; inhibition, % at 9.3 µM; cell-based MOR-DOR heterodimer luminescence, inverse agonism; Mu-type opioid receptor (Homo sapiens) + Delta-type opioid receptor (Homo sapiens), …; in the data active means inhibition above about 22%, passing the limit was not always enough;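 further: 0% = cells with DMSO and 100% = wells without cells with DMSO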
Target sequence (P35372 whole entry, looked up): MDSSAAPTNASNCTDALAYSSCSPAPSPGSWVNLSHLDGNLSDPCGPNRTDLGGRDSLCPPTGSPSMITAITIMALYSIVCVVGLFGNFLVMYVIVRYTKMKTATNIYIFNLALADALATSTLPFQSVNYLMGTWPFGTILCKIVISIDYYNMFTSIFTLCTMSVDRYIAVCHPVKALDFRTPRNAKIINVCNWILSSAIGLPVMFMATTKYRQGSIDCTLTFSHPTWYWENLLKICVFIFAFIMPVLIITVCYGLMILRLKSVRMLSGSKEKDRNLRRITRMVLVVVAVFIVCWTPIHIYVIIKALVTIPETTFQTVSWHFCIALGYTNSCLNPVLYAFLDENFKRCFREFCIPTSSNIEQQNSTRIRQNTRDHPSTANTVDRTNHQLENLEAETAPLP
Target sequence (P41143 whole entry, looked up): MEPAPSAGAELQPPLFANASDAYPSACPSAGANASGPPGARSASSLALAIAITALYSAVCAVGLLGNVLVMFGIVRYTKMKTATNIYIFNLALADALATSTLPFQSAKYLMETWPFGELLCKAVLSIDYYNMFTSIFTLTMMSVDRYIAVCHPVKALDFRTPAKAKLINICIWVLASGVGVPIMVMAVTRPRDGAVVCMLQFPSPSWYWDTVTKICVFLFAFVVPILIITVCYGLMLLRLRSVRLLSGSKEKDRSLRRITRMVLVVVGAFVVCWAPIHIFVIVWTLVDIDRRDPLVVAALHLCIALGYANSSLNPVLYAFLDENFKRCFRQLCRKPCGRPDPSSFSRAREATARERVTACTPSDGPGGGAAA
HTR5A inv ctr = HTR5A inverse agonists in luminescence cell assay, primary screen, counter-screen for OPRM1-OPRD1 heterodimer inverse agonist project, full-deck HTS. 5-hydroxytryptamine receptor 5A (Homo sapiens), P47898. HTR5A cell line, inverse agonism. inhibition, % at 9.3 µM. hit rate 0.083% among 340,000. AID 504634, 2011; in the data active means inhibition mostly above about 23%, no sharp cut-off; inactive means mostly below about 18%;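 further: 0% = cells with DMSO and 100% = no-cell wells with DMSO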
HTR2A ag = mouse Htr2a agonists via beta-arrestin recruitment, primary screen, cell-based, luminescence | hit rate 0.66% among 360,000 | CHO-K1 mHTR2A beta-arrestin complementation; percent of 30 µM serotonin response | 5-hydroxytryptamine receptor 2A (Mus musculus), P35363 | activation, % at 7.6 µM;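 active means activation above a run cutoff, the mean activation of all tested compounds plus 3 SD, cut at about 14% in these data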;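 further: 0% = plate median of compound wells and 100% = 30 µM serotonin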
HGIII-sPLA2 inh = human group III sPLA2 inhibitors, primary screen, biochemical, QFRET, BODIPY PC-A2 liposome substrate; hit rate 0.56% among 370,000; Group 3 secretory phospholipase A2 (Homo sapiens), Q9NZ20; QFRET BODIPY PC-A2 liposome hydrolysis, fluorescence; inhibition, % at 12.2 µM;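 active means inhibition above mean plus 3 SD of compounds lying within the high and low control bounds, cut at about 19% in these data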;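 further: 0% = median of test compound wells and 100% = no enzyme DMSO wells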
HTR5A ag ctr = HTR5A agonists in luminescence cell assay, primary screen, counter-screen for OPRM1-OPRD1 heterodimer agonist project, full-deck HTS | 5-hydroxytryptamine receptor 5A (Homo sapiens), P47898 | cell-based | activation, % at 9.3 µM | hit rate 0.61% among 340,000 | AID 504692, 2011; in the data active means activation mostly above about 9.5%, no sharp cut-off; inactive means mostly below about 7.6%;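 further: 0% = cells with vehicle only and 100% = reference agonist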
OPRM1-OPRD1 ag = agonists of OPRM1-OPRD1 heterodimerization, primary screen, cell-based, luminescence; Mu-type opioid receptor (Homo sapiens) + Delta-type opioid receptor (Homo sapiens), …; activation, % at 9.3 µM; hit rate 0.3% among 340,000; cells; in the data active means activation above about 18%;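 further: 0% = vehicle-treated cells and 100% = reference agonist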
* = called active by the depositor; i = inactive; / = not tested or not shown. This is a sample that favours compounds with a hit; in the whole collection about 2.2% have one here.

SMILES | OPRM1-OPRD1 inv | HTR5A inv ctr | HTR2A ag | HGIII-sPLA2 inh | HTR5A ag ctr | OPRM1-OPRD1 ag
COC(=O)[C@]12C[C@H](CC(=O)NCc3ccc(C)o3)C(=O)N(Cc3cccc4ccccc34)C1=C[C@H](COCc1ccccc1)O[C@@H]2C | / | / | / | -10 | / | /
CC1=C(C(=O)N2CCCCCC2)CC(CC(=O)NC2CCCC2)C(=O)N1Cc1ccccc1 (stereo unspecified) | / | / | 12 | 6 | / | /
Cc1cc([N+](=O)[O-])ccc1NC(=O)c1csc(C)c1C | 1 | -1 | 9 | 7 | 13* | 0
CC[C@@H](C(=O)[C@@H](C)[C@@H](O)[C@H](C)CCc1ccc(C)c(O)c1C(=O)O)[C@H]1O[C@](CC)([C@H]2CC[C@](O)(CC)[C@H](C)O2)C[C@@H]1C | i | -143 | 193* | -52 | 40* | 102*
Cc1ccc(-c2csc(NC(=S)NC(=O)c3ccco3)n2)cc1 | -1 | 12 | 2 | 16 | 2 | 0
Cn1ncc(Cl)c1C(=O)Nc1nnc(C2CC2)s1 | 13 | -14 | -1 | 2 | 4 | -3
COc1ccc(C2C(C#N)=C(N)Oc3c2c(C)nn3-c2ccccc2)cc1Cn1nc(C)c([N+](=O)[O-])c1C (stereo unspecified) | -2 | -40 | 7 | -1 | 14* | 0
CC(CCN1CCC(C(O)(c2ccccc2)c2ccccc2)CC1)Oc1cccc(C(F)(F)F)c1 (stereo unspecified) | / | / | / | -20 | / | /
CN1CCN(C(=O)c2cc(COc3ccccc3)on2)[C@@H](c2ccccc2)C1 | 1 | -17 | 7 | 3 | 9.5* | 0
Cc1ccc(NC(=O)C2CC3CCC2C3)c(C)c1 (stereo unspecified) | / | / | / | 15 | / | /
Cc1ccc(C(=O)NC(=S)Nc2cccc3nsnc23)cc1 | 2 | 17 | 1 | 3 | -7 | 0
CNC(=S)NNc1nncc2ccccc12 | 11 | -30 | -2 | 4 | 12* | -2
N#CCC[C@@H]1CC[C@]2(CCCN(C(=O)c3ccco3)C2)O1 | / | / | / | 7 | / | /
COc1ccc(-c2nonc2NC(=O)c2ccco2)cc1OC | 8 | 8 | 5 | 3 | -4 | -2
Cn1cnc([N+](=O)[O-])c1S(=O)(=O)Nc1ccccc1 | 17 | -1 | 4 | 5 | 0 | -3
COc1cc2[nH]c3c(=O)n4c(nc3c2cc1OC)SCCC4 | 1 | -25 | 4 | 3 | 9.9* | 0
CC(=O)N/C(=C\c1ccccc1)C(=O)OCc1cccc(S(=O)(=O)N(C)C)c1 | -2 | -34 | 14 | -4 | 9.4* | 0
O=[N+]([O-])c1cccc(C2=Nn3c(nnc3-c3ccccc3)SC2)c1 | / | / | / | -2 | / | /
Cc1ccc(S(=O)(=O)N2CCC(C)CC2)cc1[N+](=O)[O-] | 14 | -20 | 1 | 4 | -1 | -3
COC(=O)[C@]12C[C@H](CC(=O)N3CCCC3)C(=O)N(CCC3=CCCCC3)C1=C[C@H](C(C)C)O[C@@H]2C1CC1 | / | / | / | 11 | / | /
CCCc1ccc(OCC(O)CN2CCN(c3ccccc3)CC2)cc1 (stereo unspecified) | -17 | -10 | 9 | 1 | 3 | 3
COc1cc(NC(=O)c2cc3ccccc3cc2O)c(OC)cc1Cl | -10 | -7 | 21* | -44 | 2 | 2
CCCCc1ccc2nc(NC(=O)c3cccs3)sc2c1 | / | / | / | -29 | / | /
C[C@H]1[C@@H](N)CC[C@@]23CCCN2C(=O)CCC[C@@H]13 | / | / | / | 4 | / | /
O=C(NCCCN1CCN(c2ccccc2F)CC1)C1CCN(S(=O)(=O)c2cccs2)CC1 | 6 | -14 | 15* | -4 | 4 | -1
SMILES | OPRM1-OPRD1 inv | HTR5A inv ctr | HTR2A ag | HGIII-sPLA2 inh | HTR5A ag ctr | OPRM1-OPRD1 ag
O=C(Nc1ccccc1Cl)C(Cl)C(=O)c1ccccc1 (stereo unspecified) | 52* | 12 | 3 | -4 | -5 | -10
CCn1c(=O)cc(OCC(=O)NCCc2cccc(C)c2)c2ccccc21 | 5 | -32 | -3 | -2 | 12* | -1
CCn1c(=O)cc(SCC(=O)N2CCN(c3ccccc3F)CC2)c2ccccc21 | 6 | -9 | -8 | -1 | 13* | -1
Cc1cc(C(=O)CCl)c(C)n1CCc1ccc(Cl)cc1 | -94 | -6 | 6 | -1 | 17* | 19*
COCCCN1C(=O)[C@H](CC(=O)NCC2CCCCC2)[C@]2(C(=O)OC)CCCCC=C12 | / | / | / | 9 | / | /
C=CC[C@H]1c2ccccc2[C@H]2N3N=Cc4ccccc4[C@H]3[C@H](CCCC)C(=O)N2N1C(=O)NCc1ccccc1 | / | / | / | 4 | / | /
CC(=O)OCC(=O)[C@@]12OC3(CCCC3)O[C@@H]1C[C@H]1[C@@H]3CCC4=CC(=O)C=C[C@]4(C)[C@@]3(F)[C@@H](O)C[C@@]12C | -9 | 2 | 18* | -39 | 0 | 2
Cc1cc(C)c2sc(NNC(=O)c3ccc(S(=O)(=O)N4CCc5ccccc5C4)cc3)nc2c1 | -22 | -17 | 3 | 45* | 1 | 4
CON/C=N/C(=S)Nc1ncc(C(F)(F)F)cc1Cl | 22 | -21 | 2 | 7 | 2 | -4
Cn1c(CN2CCCCC2)nc2cc(NC(=O)c3ccc(F)cc3)ccc21 | 2 | -15 | -3 | -1 | 9.2* | 0
O=C1NN(c2ccccc2)C(=O)C1=Cc1ccccc1O | / | / | 2 | -3 | / | /
O=C(CCl)N(c1ccccc1)c1c[nH]c2ccccc12 | -195 | -103 | -1 | -6 | 40* | 39*
C[C@@H](NC(=O)Cn1cnc2c(NCc3ccccc3)ncnc21)c1cccc2ccccc12 | / | / | -1 | -18 | / | /
Cn1c(/C=C/c2ccc(Cl)cc2)nc2ccccc2c1=O | -14 | -37 | -3 | 0 | 9.8* | 3
COC(=O)C1=C(C)N(C)C(=NCc2ccc3c(c2)OCO3)NC1c1ccc(F)cc1 (stereo unspecified) | / | / | / | -2 | / | /
Fc1ccc(NC(=S)NNc2ncc(C(F)(F)F)cc2Cl)c(F)c1 | 56* | 39* | -12 | -9 | -15 | -10
O=C1C(Cc2ccccc2)Nc2ncnc(N3CCN(c4ccccc4)CC3)c2N1Cc1ccc(Cl)cc1 (stereo unspecified) | 57* | 53* | -27 | 4 | -18 | -12
CC(=O)c1ccc(NC(=O)CSc2ccsc2[N+](=O)[O-])cc1 | 10 | -22 | -1 | -5 | 9.4* | -2
Cc1ccc2nc(C)cc(C(=O)OCC(=O)c3ccc(Cl)c([N+](=O)[O-])c3)c2c1 | 79* | 41* | -5 | -4 | -9 | -19
CN(C)c1ccc(/C=C/c2ccc3c4ccccc4ccc3[n+]2-c2ccccc2)cc1 | -77 | 16 | -3 | 44* | -6 | 16
